High-throughput results from PubChem BioAssay.
esBAF inh: Bmi1 luciferase reporter increase in mESCs, primary screen, esBAF inhibitor project, mouse ES cells, Bmi1 luciferase knock-in, single point | 24 h; 100% = twice the neutral-well signal | reporter increase, % at 12.5 µM | actives 2% (n = 350,000) | AID 602393, 2012; in the data active means activation above about 40%; inconclusive means no clear call, values can overlap the other calls;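 further: a rise in the Bmi1 reporter signal indicates esBAF inhibition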
HSF1 activator: HSF-1 activators, primary screen, NIH3T3-HGL cells, MG132 stress, luminescence, single point | actives 1.7% (n = 300,000) | activation, % at 9 µM | NIH3T3-HGL HSF-1 luciferase reporter, 8 h; 100% = twice DMSO control signal;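 active means mean replicate activation of at least 50% with a set share of replicates each reaching 50%; inconclusive means only one of those two conditions met; inactive means mean below 50% and too few replicates reaching it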
Wnt act: Wnt/beta-catenin pathway activators, primary screen, cell-based, plate reader, single point | Wnt/beta-catenin reporter cell assay, activator | activation, % at 9.35 µM | actives 1.2% (n = 300,000) | AID 743398, 2014; in the data active means activation above about 30%, passing the limit was not always enough; inconclusive means no clear call, values can overlap the other calls
HSF1 inhib: HSF1 inhibitors in luciferase reporter cells, primary screen, cell-based, NIH3T3, luminescence | actives 0.77% (n = 300,000) | activity change, negative = inhibition, % at 7.5 µM (by protocol) | AID 2098, 2009 | NIH3T3-HGL HSE-luciferase, MG132-induced, luminescence 8 h; hits give low values;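 active means more than half of replicate wells show activity change below -50%, luminescence cut by over half; inconclusive means some wells, but at most half, below -50%; inactive means no replicate well below -50%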;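 further: luciferase reports HSF-1 transcriptional activity via heat shock element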
MITF act: activators of MITF-driven TRPM1 promoter reporter, primary screen, cell-based, SK-MEL-5, luciferase, single point; SK-MEL-5 TRPM1-promoter luciferase, 24 h; % of positive control, neutral wells = 0; activation, % at 12.5 µM; actives 0.75% (n = 300,000); AID 588334, 2011;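 active means mean activation of at least 80% with every replicate also reaching 80%; inconclusive means mean reaches 80% but some replicate falls short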
Of the large screens only hits and unclear results are named; the others gave an inactive call. Sampled rows, rich in hits. Any-hit rate of the full collection: about 3.9%.

O=c1onc(-c2ccccc2)c2ccccc12	none (no result: esBAF inh, MITF act)
NNc1nc(-c2ccccc2Cl)nc2ccccc12	none
Cc1ccc(C2Nc3ccccc3-c3nc4ccccc4n32)o1 (stereo unspecified)	esBAF inh 67.7 (no result: Wnt act)
COCCCNC(=O)c1ccc2nc(Cc3ccc(OC)cc3)oc2c1	esBAF inh 71
O=C(O)c1cccc(NC2=C(Cl)C(=O)c3ccccc3C2=O)c1	HSF1 inhib -88 (no result: esBAF inh)
O=C(C[C@@H]1C=C[C@H](NC(=O)NC2CCCCC2)[C@H](CO)O1)NCc1ccc(Cl)cc1	none (no result: HSF1 activator, Wnt act, HSF1 inhib, MITF act)
CCN(C(=O)C=Cc1ccco1)c1ccccc1	Wnt act 204 (no result: HSF1 activator, HSF1 inhib)
COc1cc(OC)c(NC(=O)CCCn2c(=O)oc3ccccc32)cc1Cl	none (no result: esBAF inh, Wnt act)
O=C(Nc1ccccc1F)N[C@@H]1CC[C@H](CCNC(=O)C2CCCCC2)O[C@@H]1CO	none (no result: HSF1 activator, Wnt act, HSF1 inhib, MITF act)
CC(C)c1ccc(N(C(=O)c2ccco2)C(C(=O)NC2CCCC2)c2ccncc2)cc1 (stereo unspecified)	esBAF inh 47
C[C@H]1CN([C@@H](C)CO)S(=O)(=O)c2ccc(C#CC3CC3)cc2O[C@@H]1CN(C)C(=O)C1CCC1	none (no result: HSF1 activator, Wnt act, HSF1 inhib, MITF act)
CN1C(=O)c2cc(NC(=O)c3cnccn3)ccc2OC[C@@H]2O[C@H](CC(=O)NC3CCC3)CC[C@H]21	none (no result: HSF1 activator, Wnt act, HSF1 inhib, MITF act)
O=C(CCc1nnc(C2CCCCC2)o1)N1CCN(c2ccccc2F)CC1	Wnt act 33 (no result: esBAF inh)
O=[N+]([O-])c1ccc(CSc2nnc(SCc3ccc(Cl)cc3)s2)cc1	HSF1 activator 56
O=C(Nc1ccc2oc(-c3ccccc3)nc2c1)c1ccco1	HSF1 activator 86, MITF act inconclusive (no result: esBAF inh)
CCc1ccc(Nc2nnc(SCC(=O)Nc3cccc(S(=O)(=O)NC4=NCCCCC4)c3)s2)cc1	HSF1 activator 55 (no result: esBAF inh, Wnt act)
C[C@H](CO)N1C[C@H](C)[C@H](CN(C)S(=O)(=O)c2ccccc2F)OCc2ccccc2-c2ccccc2C1=O	none (no result: HSF1 activator, Wnt act, HSF1 inhib, MITF act)
Cc1cc(NC(=O)c2ccc(-c3ccccc3[N+](=O)[O-])o2)no1	esBAF inh 57 (no result: HSF1 activator, HSF1 inhib, MITF act)
CCS(=O)(=O)NCC[C@H]1CC[C@@H](NC(=O)C2CCCC2)[C@H](CO)O1	none (no result: HSF1 activator, Wnt act, HSF1 inhib, MITF act)
S=C(NC1CCCCC1)NC1CC2C=CC1C2 (stereo unspecified)	HSF1 activator 85.2 (no result: esBAF inh, MITF act)
CCCNC(=O)[C@@H]1[C@@H](CO)[C@@H]2Cn3c(ccc(-c4cccc(C(=O)N(C)C)c4)c3=O)[C@H]1N2	none (no result: HSF1 activator, Wnt act, HSF1 inhib, MITF act)
C/C(=N\Nc1ccccn1)c1ccc(N2CCOCC2)cc1	none (no result: esBAF inh)
CC(C)Oc1ccc(F)cc1-c1cc(C(=O)Nc2ccccc2)[nH]n1	none (no result: HSF1 activator, HSF1 inhib, MITF act)
O=C(/C=C/c1ccc([N+](=O)[O-])s1)N1CCCCC1	HSF1 activator 61.0 (no result: esBAF inh)
O=C(N[C@@H]1CC[C@H](CCn2cc(C3(O)CCCC3)nn2)O[C@H]1CO)C1CCOCC1	none (no result: HSF1 activator, Wnt act, HSF1 inhib, MITF act)
Cc1nc(-c2ccc(C(=O)Nc3cccc(F)c3)cc2)cs1	none
O=C1c2cccc3cccc(c23)C(=O)N1CCN1CCN(CC(O)COCc2ccc(Cl)cc2)CC1 (stereo unspecified)	HSF1 activator 73 (no result: esBAF inh)
O=C(C[C@@H]1CC[C@H]2[C@@H](COC[C@H](O)CN2Cc2cccc(F)c2)O1)NCc1ccncc1	none (no result: HSF1 activator, Wnt act, HSF1 inhib, MITF act)
O=C1C(Cl)=C(Nc2ccccc2)C(=O)c2ccccc21	none (no result: esBAF inh, Wnt act)
CCC[C@H](CN[C@@H](CNC)[C@H](C)O)NCCc1ccc(OC)cc1	none
O=C(Nc1cccnc1)c1cc(-c2cc(Cl)ccc2O)n[nH]1	Wnt act 37.9, MITF act inconclusive (no result: esBAF inh)
CC1Cc2nc(SCC(=O)Nc3ccc4c(c3)OCO4)n(Cc3ccccc3)c(=O)c2S1 (stereo unspecified)	esBAF inh 64, HSF1 activator 78 (no result: Wnt act)
COc1ccc(NC(=O)c2cc3ccccn3n2)cc1	Wnt act 31 (no result: MITF act)
O=C1C(C=Nc2ccccc2O)=C(O)c2ccccc21	Wnt act 36
COC(=O)c1oc2ccc(OC)cc2c1N	none (no result: Wnt act)
COc1ccc(S(=O)(=O)N(C)C[C@H]2Oc3ccc(NC(=O)Nc4ccc5c(c4)OCO5)cc3CC(=O)N([C@@H](C)CO)C[C@H]2C)cc1	none (no result: HSF1 activator, Wnt act, HSF1 inhib, MITF act)
